# From PubChem BioAssay AID777 (Sanford-Burnham Center for Chemical Genomics, 2007)
# The whole screen tested about 96,000 compounds, of which about 19,000 (20%) were called active. Only a sample is shown. Values without a mark were called inactive.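 How the source made its calls: active means blocking of liver enzyme CYP2C9 beyond about 50% at 5 µM (limit read from the data); inactive means the rest.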
# Target: Cytochrome P450 2C9 (Homo sapiens) (UniProt P11712)
# Assay: blockers of cytochrome P450 2C9 activity – biochemical, luminescence, ADME assay, primary screen (AID 777)
# Settings: CYP2C9 Supersomes, luciferin-H conversion, at 5 µM, hits give high values
# Sequence of Cytochrome P450 2C9 (Homo sapiens) (P11712 whole entry, looked up): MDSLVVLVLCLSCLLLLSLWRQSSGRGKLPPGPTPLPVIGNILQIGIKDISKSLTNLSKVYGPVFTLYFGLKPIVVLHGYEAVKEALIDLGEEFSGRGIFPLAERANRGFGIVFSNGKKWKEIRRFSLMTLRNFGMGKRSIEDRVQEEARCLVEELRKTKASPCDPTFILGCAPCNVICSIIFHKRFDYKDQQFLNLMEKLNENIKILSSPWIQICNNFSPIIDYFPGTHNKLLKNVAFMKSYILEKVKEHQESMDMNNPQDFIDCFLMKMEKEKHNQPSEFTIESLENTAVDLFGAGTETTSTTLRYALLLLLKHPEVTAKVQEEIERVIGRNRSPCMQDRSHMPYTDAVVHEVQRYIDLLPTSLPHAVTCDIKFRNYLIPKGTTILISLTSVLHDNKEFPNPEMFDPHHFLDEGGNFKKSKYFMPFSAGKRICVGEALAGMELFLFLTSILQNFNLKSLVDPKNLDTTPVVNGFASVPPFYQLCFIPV
row,Compound,inhibition
1,CC1(C)CC(=O)C=C(NCc2ccncc2)C1,7.3%
2,Cc1c(C(=O)N2CC(C)OC(C)C2)sc2nc(-c3ccccc3)cn12 (stereo not drawn),1.3%
3,CN(C(=O)CSc1nc(C2CC2)nc2ccccc12)c1nc(-c2ccccc2)cs1,39.9%
4,CCOC(=O)c1c(C)c(C(=O)NCCc2ccc(S(N)(=O)=O)cc2)c(C)n1CC,16.4%
5,COc1cccc(NC(=O)C2CCCN2C(=O)OCc2ccccc2)c1 (stereo not drawn),15.8%
6,O=C(Nc1ccccc1N1CCN(C(=O)c2ccccc2)CC1)c1ccc2c(c1)OCO2,83.3% (active)
7,O=C(NCCCCCCNC(=O)NCc1ccco1)NCc1ccco1,-11.1%
8,CCC(=O)Nc1ccccc1N1CCN(S(C)(=O)=O)CC1,-0.9%
9,Nc1nc(SCc2ccccc2Cl)n[nH]1,-6.7%
10,Cc1ncn(C23CC4CC(CC(O)(C4)C2)C3)n1,10.7%
11,c1ccc2c(NCC3CCCO3)nc(-c3ccncc3)nc2c1 (stereo not drawn),83% (active)
12,Cc1ccc(S(=O)(=O)Nc2ccccc2CNc2c(C)n(C)n(-c3ccccc3)c2=O)cc1,83.9% (active)
13,CCC(c1nnnn1Cc1ccco1)N(CCc1ccccc1)Cc1cc2ccc(OC)cc2[nH]c1=O (stereo not drawn),91.9% (active)
14,COc1ccc(-n2nnnc2SCc2nc(N)nc(N3CCOCC3)n2)cc1,35.6%
15,CCCCOc1ccc(C(=O)NCc2ccncc2)cc1,58.4% (active)
16,CCOc1ccc2[nH]c(=O)c(CN(Cc3nnnn3Cc3ccccc3)CC3CCCO3)cc2c1 (stereo not drawn),13%
17,CCn1c(SCC(=O)Nc2cc(C)ccc2C)nnc1-c1cnccn1,1.2%
18,O=C(CSc1nnnn1C1CCCC1)Nc1ccc2c(c1)OCCO2,62.4% (active)
19,O=C(Nn1cnc2ccccc2c1=O)c1ccc(F)cc1Cl,-8.6%
20,CCOCCOC(=O)C1=C(C)N(C)C(=O)NC1c1ccccc1F (stereo not drawn),-10.9%
21,CC(Nc1nc(N2CCCC2)nc2ccccc12)c1ccccc1 (stereo not drawn),11.6%

row,Compound,inhibition
1,COc1ccc(CCNC(=O)C2CCN(c3nn4c(=O)cc(C)nc4s3)CC2)cc1OC,-11.8%
2,COc1ccc(-c2nn3c(-c4ccccc4)nnc3s2)cc1OC,6.9%
3,NC(=O)c1ccsc1NC(=O)c1ccco1,61.4% (active)
4,CCC(=O)Nc1ccc(C(=O)CSc2nnc(CNc3ccc(Cl)cc3)o2)cc1OC,-44.6%
5,CC(=O)NS(=O)(=O)c1ccc(NC(=O)/C=C/c2ccccc2Cl)cc1,12.7%
6,COc1ccc2oc(C)c(NC(C)=O)c2c1,-8.9%
7,COc1ccc(OC)c(NC(=O)CCN2CCC(C)CC2)c1,5.1%
8,CC(C)NC(=O)CSc1ccccc1C(=O)NCc1ccc2c(c1)OCO2,16.9%
9,CCOC(=O)CCc1c(C)c(C#N)c2[nH]c3ccccc3n2c1=O,64.1% (active)
10,C=CCOc1nc2c(c(=O)n(C)c(=O)n2C)n1Cc1ccc(Cl)cc1Cl,8.1%
11,O=C(O)CC(c1ccccc1)n1cnnn1 (stereo not drawn),-7.7%
12,CC1CCCCN1CC(=O)NCc1ccc2c(c1)OCO2 (stereo not drawn),-6.6%
13,COc1ccc(C2C(C#N)=C(N)Oc3n[nH]c(C)c32)cc1CN1CCN(c2ccc(F)cc2)CC1 (stereo not drawn),28%
14,Cn1c2c(c(=O)n(C)c1=O)[C@@H]1c3c(ccc4ccccc34)OC[C@@H]1CO2,18.4%
15,CN1/C(=c2/s/c(=C3/C(=O)N(c4ccccc4)NC3=Nc3ccccc3)n(C)c2=O)C(C)(C)c2ccccc21,19%
16,Cc1ccccc1-n1nc(C)c2cc(C(=O)NC3CC3)sc21,37.1%
17,CC1CCCC(NC(=O)CN2CCN(Cc3ccc(Cl)cc3)C2=O)C1C (stereo not drawn),15.9%
18,COc1ccc(C(=O)CSc2nnc(COc3ccccc3)n2Cc2ccco2)cc1,55.9% (active)
19,O=S(=O)(NCC1CCCO1)c1ccc2ccccc2c1 (stereo not drawn),-199%
20,Cc1ccc(-n2c(C)cc(/C=C(\C#N)C(=O)NCC3CCCO3)c2C)cc1 (stereo not drawn),13.8%
21,CC(C)c1nnc(NC(=O)C2CCCN2S(=O)(=O)c2ccc(Cl)cc2)s1 (stereo not drawn),86.2% (active)

row,Compound,inhibition
1,O=C(/C=C/c1ccco1)Nc1ccc(Oc2ccccc2)cc1,11.5%
2,CC(C)C(=O)Nc1ccc2c(c1)oc1ccccc12,1.8%
3,Cc1cc(C)nc(N2C(=O)CC(Cc3ccccc3)C2=O)n1 (stereo not drawn),-14%
4,CC1(C)CC(=O)C(C=NCCN2CCN(C(=S)Nc3cccc(Cl)c3)CC2)=C(O)C1,51.8% (active)
5,Cc1ccc(N)cc1-n1c(C)ccc1C,-1.6%
6,Cc1cccc(NC(=O)CN2CCCN(S(=O)(=O)c3ccc(Br)s3)CC2)c1,11.6%
7,CCn1c(SCC(=O)Nc2ccc(S(=O)(=O)Nc3onc(C)c3C)cc2)nnc1-c1ccccc1,18.2%
8,CC(=O)CCS(=O)(=O)c1ccc(C)c(C)c1,-62.6%
9,O=C1CN(C(=O)COC(=O)C2CC(=O)N(Cc3ccco3)C2)c2ccccc2N1 (stereo not drawn),-13.2%
10,O=C(Nc1ccc2ccccc2c1)Nc1ccc2snnc2c1,19.3%
11,CC1=CC(C)(C)NC(=S)N1c1ccccc1,13.8%
12,Cc1cc(C(=O)COC(=O)CCCN2C(=O)c3ccccc3C2=O)c(C)n1C,-21.1%
13,COc1cc(C2C(C(=O)OCCC#N)=C(C)NC3=C2S(=O)(=O)c2ccccc23)cc(OC)c1OC (stereo not drawn),50.9% (active)
14,CCOc1cc(/C=N/O)cc(Br)c1OC,17.9%
15,CC1(C)Cc2nc3sc4c(SCC(=O)NC(c5ccccc5)c5ccccc5)ncnc4c3cc2CO1,20.2%
16,CC(=O)Nc1ccc(S(=O)(=O)Nc2cccc(NC(=O)C(C)(C)C)c2)cc1,59.2% (active)
17,O=c1nc2s/c(=C\c3ccco3)c(=O)n2nc1Cc1ccccc1,-5.6%
18,CCOC(=O)C1=C(CN2CCc3ccccc32)NC(=O)NC1c1cccc([N+](=O)[O-])c1 (stereo not drawn),25.1%
19,CCN(CC(=O)NCc1cccs1)c1nnnn1-c1ccccc1,-1.7%
20,COC(=O)CNC(c1ccccc1Cl)c1cc(Br)ccc1NC(=O)CCN1CCOCC1 (stereo not drawn),7.3%
21,Cc1ccc2nc(-c3ccccc3)cc(C(=O)O)c2c1,34.4%
